Measured values from PubChem BioAssay (EPA / NIEHS).
Records with an inconclusive call do not appear. Activity calls are given as the source filed them. The calls were made as follows, unless noted: active = hit-call score of the fitted dose curve at least 0.9, where 1 is the maximum; inactive = score below 0.9.

Columns and labels:
[1] = target: human Vitamin D Receptor (VDR), VDR (gene 7421) (UniProt P11473); assay: ATG_VDR_TRANS: Attagene TRANS-FACTORIAL HepG2 Assay for human Vitamin D Receptor (VDR) (AID 2283022; active = hit-call score of the fitted dose curve at least 0.9, where 1 is the maximum)
Outline: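 RT-PCR/capillary electrophoresis read-out of reporter mRNA induction in transiently transfected HepG2; 24 h dosing; chimeric NR-Gal4 (TRANS format); gain-of-signal fit against DMSO baseline.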

[2] = read-out: Monokine induced gamma interferon (MIG), CXCL9 (gene 4283); assay: BSK_3C_MIG: BioMAP Diversity Plus: 3C Assay for Monokine induced gamma interferon (MIG) Biomarker Activity (AID 2283021); details: primary human endothelial cells (HUVEC); actives raise or lower the signal
Outline: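 ELISA-measured MIG in dosed HUVEC 3C cultures at 24 h, analysed by bidirectional fitting with DMSO defining baseline activity.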

[3] = BSK_3C_SRB: Viability Assessment in the BioMAP Diversity Plus: 3C Assay (AID 2283023); details: primary human endothelial cells (HUVEC);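 also: cells read 24 h after compound dosing; fitted both ways against DMSO so a hit may be signal rise or drop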
Outline: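 HUVEC, 24 h post-dose; 10% TCA fix, 0.1% SRB stain, A560 nm. Bidirectional curve fit vs DMSO negative control.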

[4] = BSK_3C_Vis: BioMAP Diversity Plus: 3C Assay for Morphology Visualization (AID 2283025); details: primary human endothelial cells (HUVEC);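 also: fitted both ways so gain or loss versus DMSO counts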;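 as to AC50: light microscopy image of cell morphology used as background control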
Outline: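 Light-microscopy morphology readout, 24 h exposure, human primary umbilical vein endothelium; analysed relative to DMSO with bidirectional fitting.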

[5] = read-out: Pselectin, SELP (gene 6403); assay: BSK_4H_Pselectin: BioMAP Diversity Plus: 4H Assay for Pselectin Biomarker Activity (AID 2283026); details: primary human endothelial cells (HUVEC); actives raise or lower the signal
Outline: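 Bidirectional fits against DMSO gave the endpoint. Cells: primary human umbilical vein endothelium, chemical-treated for 24 h before ELISA detection of P-selectin.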

[6] = read-out: Thrombomodulin, THBD (gene 7056); assay: BSK_3C_Thrombomodulin: BioMAP Diversity Plus: 3C Assay for Thrombomodulin Biomarker Activity (AID 2283029); details: primary human endothelial cells (HUVEC); actives raise or lower the signal
Outline: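 In a multiplexed primary-cell system, human umbilical vein endothelium received chemical and was assayed 24 h later for thrombomodulin by ELISA. Parallel cultures were SRB-stained (0.1% SRB after 10% TCA fixation, read at 560 nm) to flag cytotoxicity.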

[7] = read-out: Vascular endothelial growth factor receptor 2 (Homo sapiens) (UniProt P35968); assay: BSK_4H_VEGFRII: BioMAP Diversity Plus: 4H Assay for Vascular endothelial growth factor receptor 2 (VEGFR2) Biomarker Activity (AID 2283031); details: primary human endothelial cells (HUVEC); actives raise or lower the signal;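 as to AC50: cell-surface VEGFR2 protein level quantified by ELISA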
Outline: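 HUVEC (human primary), 4H system; 24 h post-dose; VEGFRII by ELISA; bidirectional curve fit vs DMSO baseline; gain or loss of signal scored.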

[8] = read-out: Human Leukocyte Antigen - DR isotype (HLADR), HLA-DRA (gene 3122); assay: BSK_BE3C_HLADR: BioMAP Diversity Plus: BE3C Assay for Human Leukocyte Antigen - DR isotype (HLADR) Biomarker Activity (AID 2283032); details: primary human bronchial epithelial cells; actives raise or lower the signal
Outline: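 BioMAP BE3C format: human bronchial epithelium, 24 h compound treatment, ELISA detection of HLA-DR, with bidirectional analysis relative to DMSO.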

[9] = read-out: Vascular cell adhesion molecule 1 (VCAM1), VCAM1 (gene 7412); assay: BSK_4H_VCAM1: BioMAP Diversity Plus: 4H Assay for Vascular cell adhesion molecule 1 (VCAM1) Biomarker Activity (AID 2283033); details: primary human endothelial cells (HUVEC); actives raise or lower the signal
Outline: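 In this human endothelial (HUVEC) system, biomarker ELISA was run 24 h after compound addition, and total protein in parallel wells was assessed by SRB at 560 nm; DMSO served as negative control.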

[10] = read-out: Interferon-gamma inducible Protein 10 (IP10), CXCL10 (gene 3627); assay: BSK_BE3C_IP10: BioMAP Diversity Plus: BE3C Assay for Interferon-gamma inducible Protein 10 (IP10) Biomarker Activity (AID 2283034); details: primary human bronchial epithelial cells; actives raise or lower the signal
Outline: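 BE3C cells (human bronchial epithelial, primary); 24 h exposure; ELISA for IP-10; DMSO-referenced bidirectional fit.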

[11] = read-out: Monokine induced gamma interferon (MIG), CXCL9 (gene 4283); assay: BSK_BE3C_MIG: BioMAP Diversity Plus: BE3C Assay for Monokine induced gamma interferon (MIG) Biomarker Activity (AID 2283035); details: primary human bronchial epithelial cells; actives raise or lower the signal;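 also: MIG protein measured by ELISA in BE3C cultures after 24 h of dosing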
Outline: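 ELISA quantified MIG after 24 h exposure of primary bronchial epithelial cultures, analysed in both directions relative to DMSO. Cytotoxicity tracked in parallel cultures by sulforhodamine B staining.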

[12] = read-out: Transforming growth factor beta 1 (TGFb1), TGFB1 (gene 7040); assay: BSK_BE3C_TGFb1: BioMAP Diversity Plus: BE3C Assay for Transforming growth factor beta 1 (TGFb1) Biomarker Activity (AID 2283036;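 also: TGF-b1 protein level measured by ELISA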); details: primary human bronchial epithelial cells; actives raise or lower the signal
Outline: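 TGF-b1 measured via ELISA, 24 h after chemical dosing of human bronchial epithelial cells (BE3C). Overt cytotoxicity assessed in parallel by SRB (0.1%, TCA-fixed, 560 nm); analysis bidirectional relative to DMSO.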

[13] = read-out: urokinase plasminogen activator (uPA), PLAU (gene 5328); assay: BSK_BE3C_uPA: BioMAP Diversity Plus: BE3C Assay for urokinase plasminogen activator (uPA) Biomarker Activity (AID 2283038); details: primary human bronchial epithelial cells; actives raise or lower the signal;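 also: uPA protein level quantified by ELISA in cell cultures; uPA read one day after compound addition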
Outline: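 ELISA read-out of uPA in human lung primary bronchial epithelial cultures, 24 h post-dosing. Gain or loss of signal fitted bidirectionally relative to DMSO baseline; cytotoxicity checked in parallel cultures via SRB total protein stain.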

[14] = read-out: Urokinase-type plasminogen activator receptor (uPAR), PLAUR (gene 5329); assay: BSK_BE3C_uPAR: BioMAP Diversity Plus: BE3C Assay for Urokinase-type plasminogen activator receptor (uPAR) Biomarker Activity (AID 2283039); details: primary human bronchial epithelial cells; actives raise or lower the signal
Outline: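 Chemically treated human bronchial epithelial cells (lung primary) are assayed for uPAR by ELISA after 24 h, with data fitted in both directions using DMSO as negative control.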

[15] = read-out: Interleukin-6 (IL6), IL6 (gene 3569); assay: BSK_CASM3C_IL6: BioMAP Diversity Plus: CASM3C Assay for Interleukin-6 (IL6) Biomarker Activity for (AID 2283040); details: primary human coronary artery smooth muscle cells; actives raise or lower the signal
[16] = BSK_BE3C_SRB: Viability Assessment in the BioMAP Diversity Plus: BE3C Assay (AID 2283028); details: primary human bronchial epithelial cells
Outline: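 Primary human bronchial epithelium; chemical dosing, 24 h; 10% TCA fix, 0.1% SRB stain, A560; bidirectional fit vs DMSO baseline.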

[17] = read-out: Urokinase-type plasminogen activator receptor (uPAR), PLAUR (gene 5329); assay: BSK_4H_uPAR: BioMAP Diversity Plus: 4H Assay for Urokinase-type plasminogen activator receptor (uPAR) Biomarker Activity (AID 2283030); details: primary human endothelial cells (HUVEC); actives raise or lower the signal
Outline: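 HUVEC, 24 h post-dose; uPAR by ELISA; bidirectional fit vs DMSO baseline.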

Measured: AC50

Chain of human Vitamin D Receptor (VDR), VDR (gene 7421) (P11473 whole entry, looked up, the tested form may be a part): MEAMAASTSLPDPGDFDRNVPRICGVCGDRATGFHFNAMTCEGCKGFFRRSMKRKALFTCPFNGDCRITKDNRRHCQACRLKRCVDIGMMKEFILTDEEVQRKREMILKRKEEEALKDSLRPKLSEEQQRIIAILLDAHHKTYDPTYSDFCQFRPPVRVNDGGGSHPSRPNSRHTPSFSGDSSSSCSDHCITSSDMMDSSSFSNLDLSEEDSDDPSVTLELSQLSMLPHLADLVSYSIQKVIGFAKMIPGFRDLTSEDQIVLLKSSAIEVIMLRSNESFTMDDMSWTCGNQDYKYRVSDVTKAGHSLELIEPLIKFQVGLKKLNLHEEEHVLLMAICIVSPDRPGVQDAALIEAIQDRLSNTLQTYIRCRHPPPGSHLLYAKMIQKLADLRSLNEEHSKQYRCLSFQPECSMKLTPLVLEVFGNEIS

CCN(CCN)c1cccc(C)c1
inactive: [1]

C[Si](C)(C)O[Si](C)(C)C
inactive: [1]

CCOC(=O)CCc1ccccc1
inactive: [1]

CCCCCCCCC=CCCCCCCCC1=NCCN1CCO
inactive: [1]

OCC#CCO
inactive: [1]

COC(=O)c1ccc(C)cc1C1=NC(C)(C(C)C)C(=O)N1 (configuration not stated) (tested in a mixture with another compound)
inactive: [1]

O=C1OC(=O)c2c(Br)c(Br)c(Br)c(Br)c21
inactive: [1]

Cc1c(C2(c3cc(Br)c(O)c(Br)c3C)OS(=O)(=O)c3ccccc32)cc(Br)c(O)c1Br
inactive: [1]

C=C(C)C(=O)OCCOCCOCCOC(=O)C(=C)C
active: [8] 3.97 µM
not listed: [1] | [16] | [17]
inactive: all other assays above

OCC(O)c1ccccc1 (configuration not stated)
inactive: [1]

Clc1cc(Cl)c(-c2c(Cl)c(Cl)cc(Cl)c2Cl)cc1Cl
inactive: [2] | [6] | [11] | [12] | [13] | [15]
active: [3] 15.8 µM | [4] 19.9 µM | [5] 10 µM | [7] 10 µM | [8] 12.9 µM | [9] 8.56 µM | [10] 17.5 µM | [14] 1.98 µM

CCCSc1ccc2nc(NC(=O)OC)[nH]c2c1
inactive: [1]

O=CN1CCOCC1
not listed: [1] | [4] | [12]
inactive: all other assays above
